# In all, about 39,000 compounds went through this assay and about 3,300 (8.5%) were called active. This is one part of a sample in which actives are shown more often than they occur.
# System: HepG2
# Assay: cytotoxicity call (relative viability < 0.9)
# Conditions: 10 µM
row,Structure (SMILES),cytotoxicity call
1,C[C@@H]1CN([C@H](C)CO)C(=O)Cc2cc(NS(=O)(=O)c3cn(C)cn3)ccc2O[C@@H]1CN(C)CC1CCCCC1,inactive
2,Cc1ccc(S(=O)(=O)N[C@H]2C=C[C@@H](CC(=O)NCCN3CCCCC3)O[C@@H]2CO)cc1,inactive
3,C[C@H](CO)N1C[C@H](C)[C@H](CN(C)S(=O)(=O)c2ccc(F)cc2)Oc2ncc(C#Cc3ccc(F)cc3)cc2C1=O,active
4,C[C@H](CO)N1C[C@H](C)[C@@H](CN(C)C(=O)Cc2ccncc2)Oc2cc(C#CC3(O)CCCC3)ccc2S1(=O)=O,inactive
5,O=C(C[C@H]1C[C@@H]2c3cc(NS(=O)(=O)c4ccccc4)ccc3O[C@@H]2[C@@H](CO)O1)NC1CCCCC1,inactive
6,COc1ccc(NC(=O)Nc2ccc3c(c2)C(=O)N([C@@H](C)CO)C[C@@H](C)[C@@H](CN(C)S(=O)(=O)c2ccc(C)cc2)OCCCC[C@H](C)O3)cc1,inactive
7,CC(=O)N1[C@H](CNC(=O)CN2CCOCC2)[C@@H](c2ccccc2)[C@@H]1CO,inactive
8,C[C@@H]1CN([C@H](C)CO)C(=O)Cc2cc(NC(=O)Nc3ccccc3)ccc2O[C@@H]1CN(C)Cc1ccc(C(=O)Nc2ccccc2N)cc1,active
9,O=C(C[C@@H]1CC[C@H]2[C@@H](COC[C@@H](O)CN2C(=O)c2ccccn2)O1)NC1CCC1,inactive
10,CNC(=O)c1c(F)cccc1Nc1nc(Nc2cc3c(cc2OC)CCN3C(=O)CN(C)C)nc2[nH]ccc12,active
11,CC(C)NC(=O)Nc1ccc2c(c1)CC(=O)N([C@H](C)CO)C[C@@H](C)[C@H](CN(C)S(=O)(=O)c1ccc(F)cc1)O2,inactive
12,COc1ccc(NC(=O)Nc2ccc3c(c2)C(=O)N([C@@H](C)CO)C[C@H](C)[C@H](CN(C)C(=O)NC2CCCCC2)OCCCC[C@H](C)O3)cc1,inactive
13,COc1ccc(C#Cc2ccc3c(c2)O[C@H](CN(C)C(=O)CN2CCOCC2)[C@@H](C)CN([C@H](C)CO)S3(=O)=O)cc1,inactive
14,COc1ccccc1C#Cc1ccc2c(c1)O[C@@H](CN(C)Cc1cccnc1)[C@H](C)CN([C@H](C)CO)S2(=O)=O,active
15,C[C@H](CO)N1C[C@H](C)[C@H](CN(C)S(=O)(=O)c2cccs2)Oc2ccc(NS(=O)(=O)c3ccc(F)cc3)cc2CC1=O,inactive
16,O=C1O[C@@H](c2ccccc2)[C@@H](c2ccccc2)N2[C@@H](c3ccccc3OCCO)[C@]3(C(=O)Nc4ccc(C#CC5(O)CCCCCC5)cc43)[C@@H](C(=O)N3CCCCCCC3)[C@H]12,inactive
17,C[C@@H]1CN([C@H](C)CO)S(=O)(=O)c2ccc(C#Cc3cccnc3)cc2O[C@@H]1CN(C)C(=O)Nc1ccc2c(c1)OCO2,inactive
18,Cc1ccc(S(=O)(=O)Nc2cccc3c2O[C@H](CN(C)Cc2ccc(-c4ccccc4)cc2)[C@@H](C)CN([C@H](C)CO)C3=O)cc1,inactive
19,C[C@H](CO)N1C[C@H](C)[C@H](CN(C)Cc2ccc(Cl)c(Cl)c2)Oc2ccc(NC(=O)Cc3cn(C)c4ccccc34)cc2C1=O,inactive
20,CS(=O)(=O)N1C[C@H](O)COC[C@@H]2O[C@@H](CC(=O)NCc3ccccc3)CC[C@H]21,inactive
21,C[C@H](CO)N1C[C@H](C)[C@H](CN(C)Cc2ccc(C(F)(F)F)cc2)Oc2c(NC(=O)c3ccc(-c4nccs4)cc3)cccc2C1=O,inactive
22,c1ccc(-c2nc(-c3cccs3)[nH]c2-c2ccccc2)cc1,inactive
23,C[C@@H]1CN([C@@H](C)CO)C(=O)c2cccc(NS(=O)(=O)c3ccc(F)cc3)c2O[C@@H]1CN(C)CC1CC1,inactive
24,Cc1ccc(S(=O)(=O)N(C)C[C@H]2Oc3ncc(C#CCC(C)C)cc3C(=O)N([C@@H](C)CO)C[C@@H]2C)cc1,inactive

row,Structure (SMILES),cytotoxicity call
1,C[C@@H]1CN([C@@H](C)CO)C(=O)c2cc(NC(=O)Nc3cccc4ccccc34)ccc2O[C@H]1CN(C)Cc1ccc(Oc2ccccc2)cc1,inactive
2,C[C@@H]1CN([C@H](C)CO)C(=O)c2cc(NS(=O)(=O)c3ccc(F)cc3)ccc2O[C@@H]1CN(C)S(=O)(=O)c1ccc(F)cc1,inactive
3,C[C@@H]1CN([C@H](C)CO)C(=O)c2cc(NC(=O)CCCN(C)C)ccc2O[C@@H](C)CCCCO[C@H]1CN(C)CC1CCCCC1,inactive
4,C[C@H](CO)N1C[C@H](C)[C@@H](CN(C)S(=O)(=O)c2cn(C)cn2)Oc2ccc(NC(=O)CCN3CCOCC3)cc2C1=O,inactive
5,C[C@@H]1CCCCO[C@H](CN(C)Cc2ccccc2)[C@@H](C)CN([C@@H](C)CO)C(=O)c2cc(NC(=O)Cc3ccccc3)ccc2O1,active
6,C[C@H]1CCCCO[C@H](CN(C)S(=O)(=O)c2ccc(Cl)cc2)[C@@H](C)CN([C@@H](C)CO)C(=O)c2cc(NC(=O)c3ccccc3)ccc2O1,active
7,Cc1ccc(S(=O)(=O)Nc2cccc3c2O[C@H](CN(C)C(=O)Nc2cccc4ccccc24)[C@@H](C)CN([C@@H](C)CO)C3=O)cc1,active
8,COCCCNC(=O)[C@@]1(Cc2ccccc2I)c2ccccc2C(=O)N(C2CCCCC2)[C@H]1c1ccc(CO)cc1,active
9,C[C@@H]1CN([C@H](C)CO)C(=O)c2cc(NC(=O)Nc3ccccc3)ccc2O[C@@H](C)CCCCO[C@H]1CN(C)C(=O)Cc1ccccc1,inactive
10,C[C@@H]1CCCCO[C@H](CN(C)S(=O)(=O)c2ccccc2)[C@H](C)CN([C@@H](C)CO)C(=O)c2cc(NC(=O)C3CCCCC3)ccc2O1,inactive
11,COc1ccc(NC(=O)Nc2ccc3c(c2)CC(=O)N([C@@H](C)CO)C[C@H](C)[C@@H](CN(C)Cc2ccc(Cl)c(Cl)c2)O3)cc1,active
12,O=c1[nH]ncc2ccccc12,inactive
13,C[C@H](CO)N1C[C@H](C)[C@H](CN(C)CC2CCCCC2)OCCCC[C@H](C)Oc2ccc(NS(=O)(=O)c3ccc(Cl)cc3)cc2C1=O,active
14,O=C1c2ccccc2[C@@]2(Cc3ccccc3N(C3CC3)C2=O)[C@H](c2ccc(CO)cc2)N1Cc1ccccc1Cl,inactive
15,Cc1nnc(SCC2=C(C(=O)O)N3C(=O)[C@@H](N)[C@H]3SC2)s1,inactive
16,C[C@@H]1CN([C@H](C)CO)C(=O)Cc2cc(NC(=O)Nc3ccc(C(F)(F)F)cc3)ccc2O[C@@H]1CN(C)C(=O)NC1CCCCC1,active
17,COc1ccccc1S(=O)(=O)N[C@H]1CC[C@@H](CCNC(=O)C2CC2)O[C@H]1CO,inactive
18,COc1ccccc1CN1C(=O)c2ccccc2[C@@]2(Cc3ccccc3N(C(C)C)C2=O)[C@@H]1c1ccc(CO)cc1,inactive
19,C[C@H](CO)N1C[C@H](C)[C@@H](CN(C)C(=O)Nc2ccccc2C(F)(F)F)OCc2cnnn2CCCC1=O,inactive
20,C[C@@H]1CN([C@@H](C)CO)C(=O)c2cccc(NC(=O)C3CC3)c2O[C@@H]1CN(C)S(=O)(=O)c1cccs1,inactive
21,CC(C)NC(=O)N(C)C[C@@H]1OCCCC[C@@H](C)Oc2ccc(NC(=O)Nc3ccccc3)cc2C(=O)N([C@H](C)CO)C[C@@H]1C,inactive
22,CNC[C@H]1Oc2ccc(NC(=O)Cn3cnnn3)cc2CC(=O)N([C@@H](C)CO)C[C@H]1C,inactive
23,COCC(=O)N(C)C[C@@H]1Oc2cc(-c3ccc(C#N)cc3)ccc2S(=O)(=O)N([C@@H](C)CO)C[C@H]1C,inactive
24,Cc1ccc(S[C@]2(C(=O)NCC(C)C)CC(=O)N(Cc3ccccc3)[C@@H]2c2ccc(CO)cc2)cc1,inactive

row,Structure (SMILES),cytotoxicity call
1,COCCOC(=O)N1C(=O)[C@@]2(c3cc(C#CCCO)ccc31)[C@H](C(=O)N1CCc3cc(OC)c(OC)cc3C1)[C@H]1C(=O)O[C@H](c3ccccc3)[C@H](c3ccccc3)N1[C@@H]2c1ccccc1OCCO,active
2,C[C@@H]1CCCCO[C@@H](CN(C)Cc2ccc(Cl)c(Cl)c2)[C@@H](C)CN([C@H](C)CO)C(=O)c2cc(NC(=O)Nc3ccc4c(c3)OCO4)ccc2O1,inactive
3,COc1ccccc1CNC(=O)C[C@@H]1CC[C@H]2[C@@H](COC[C@@H](O)CN2C(=O)Nc2ccc(F)cc2)O1,inactive
4,CCOC(=O)c1c(CN2CCN(c3ccccc3)CC2)n(-c2ccccc2)c2cc(Br)c(O)cc12,inactive
5,CCS(=O)(=O)N1C[C@]2(CN(C2)C(=O)Nc2ccc(cc2F)F)c2c(n(c3cc(ccc23)OC)C)[C@@H]1CO,inactive
6,C[C@H]1CN([C@@H](C)CO)C(=O)Cc2cc(NC(=O)Cc3ccccc3)ccc2O[C@@H]1CN(C)Cc1ccc(C(F)(F)F)cc1,inactive
7,COc1ccccc1S(=O)(=O)N[C@@H]1C=C[C@@H](CC(=O)N2CCN(C)CC2)O[C@@H]1CO,inactive
8,C[C@H](CO)N1C[C@H](C)[C@@H](CN(C)Cc2ccc(-c3ccccc3)cc2)Oc2ccc(NC(=O)Cc3ccccc3)cc2CC1=O,inactive
9,Cc1noc(C)c1S(=O)(=O)Nc1ccc2c(c1)C(=O)N([C@H](C)CO)C[C@H](C)[C@@H](CN(C)Cc1ccccc1)OCCCC[C@@H](C)O2,inactive
10,COc1ccc2c3c(n(c2c1)C)[C@@H](CO)N(C[C@]13CN(Cc2ccncc2)C1)C(=O)CN1CCOCC1,inactive
11,C[C@@H]1CN([C@H](C)CO)C(=O)Cc2cc(NC(=O)Cc3ccccc3)ccc2O[C@@H]1CN(C)Cc1ccc(C(F)(F)F)cc1,active
12,COc1ccc([Si](C)(C)[C@H]2[C@H](CCO)O[C@@]3(C(=O)N(Cc4ccc(N5C(=O)c6cccc7cccc5c67)cc4)c4ccccc43)[C@@H]2C)cc1,active
13,C[C@H]1CN([C@@H](C)CO)C(=O)c2cccc(NC(=O)c3ccncc3)c2O[C@H]1CN(C)Cc1ccc(-c2ccccc2)cc1,inactive
14,C[C@@H]1CN([C@H](C)CO)C(=O)Cc2cc(NC(=O)Nc3ccc(F)cc3)ccc2O[C@@H]1CN(C)Cc1ccc(C(=O)Nc2ccccc2N)cc1,active
15,C[C@H]1CCCCO[C@@H](CN(C)Cc2ccc(C(=O)O)cc2)[C@@H](C)CN([C@@H](C)CO)C(=O)c2cc(NC(=O)C3CCCCC3)ccc2O1,inactive
16,C[C@H](CO)N1C[C@H](C)[C@H](CN(C)C(=O)Nc2ccc(F)cc2)OCCCC[C@H](C)Oc2ccc(NC(=O)C3CCC3)cc2C1=O,inactive
17,COc1ccc(C#Cc2ccc3c(c2)[C@]2(C(=O)N3)[C@H](c3ccc(OCCO)cc3)N3[C@H](c4ccccc4)[C@H](c4ccccc4)OC(=O)[C@H]3[C@@H]2C(=O)N2CCN(c3ncccn3)CC2)cc1,inactive
18,O=C1CSCCN1,inactive
19,C[C@@H]1CCCCO[C@@H](CN(C)C(=O)NC2CCCCC2)[C@@H](C)CN([C@@H](C)CO)C(=O)c2cc(NC(=O)Nc3ccc(C(F)(F)F)cc3)ccc2O1,inactive
20,O=C1NCCC[C@@H]1C(=O)N1CCCCC1,inactive
21,C[C@H]1CN([C@@H](C)CO)C(=O)c2cccc(NS(C)(=O)=O)c2O[C@H]1CN(C)S(=O)(=O)c1cccs1,inactive
22,C[C@@H]1CN([C@H](C)CO)C(=O)c2cc(NC(=O)CCC(F)(F)F)ccc2O[C@@H]1CN(C)C(=O)Nc1ccc(C(F)(F)F)cc1,inactive

# From the antibiotic and cytotoxicity screens of Wong et al. (2023)
